Experimental findings from PubChem BioAssay (NCI) are described below.

The panel holds about 83,000 compounds, 20% with a hit somewhere; the sample as a whole holds those more often.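 The endpoint reported here, percent growth, reads 100 for growth as untreated, 0 for no net growth and -100 for all cells dead.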 Activity calls are given as the source filed them. How the source made its calls: active means growth percent below 10; inactive means the rest.

In the first experiment the test system is SK-MEL-5 melanoma. In words: NCI-60 one-dose screen, 48 h (100 = growth as untreated, 0 = no growth, -100 = all killed). To be noted: 10 µM unless noted.
Take `Cn1c(=O)c2[nH]c(C3CC=CCC3)nc2n(C)c1=O` (configuration not stated): the growth was 111% (inactive). On the same count and under the same terms, to `O=[N+]([O-])c1cc(S(=O)(=O)Oc2ccccc2)ccc1Cl` belongs 6.43% (active).

Take `C=C(C)[C@@H]1C[C@H](O)Cc2cc(F)ccc2N1`: the growth is 99.3% (inactive). With `COc1ccc2c(c1)[nH]c(=O)c1c3cccc(F)c3cn21`, the growth was 27.6% (inactive). On the same count and under the same terms, to `CN(C)c1nc2c(N)ncnc2n1C1OC(CO)C(O)C1O` (configuration not stated) belongs 108% (inactive).

Regarding `O=C1NN(C(=O)c2ccc(Cl)cc2)C(c2ccccc2)=N/C1=C\c1ccc(F)cc1`, the growth was 88.1% (inactive). The same measure, in the same setting: as for `O=C1/C(=C/c2ccc(Cl)cc2)CN(Cc2cn(CCNc3ccnc4cc(Cl)ccc34)nn2)C/C1=C\c1ccc(Cl)cc1`, the figure is -100% (active); as for `NC(=S)N/N=C1\CCCC(C(F)(F)F)C1` (configuration not stated), 116% (inactive).

The next experiment relates to UACC-62 melanoma. The experiment is described as above. To be noted: 10 µM unless noted.
Turning to `O=c1cc(Cc2ccc([N+](=O)[O-])cc2)[nH]c(=O)[nH]1`, the growth was 99.9% (inactive).

Turning to `Cc1csc(NC(c2ccccc2)c2c(C)nc3ccccn23)n1` (configuration not stated), the growth is 94.2% (inactive). For `Cc1ccc(/C=C2\CN(C(=O)CCN3CCC(=NO)CC3)C/C(=C\c3ccc(C)cc3)C2=O)cc1`, the growth was -50.8% (active). Take `O=C1Nc2ccc3c(c2/C1=C\c1cc2c(cc1Br)OCO2)OCO3`: the growth was 43.9% (inactive). Same read-out and setting: as for `c1ccc(-c2nc(N3CCNCC3)c3nc(-c4ccccc4)oc3n2)cc1`, the figure is -92.8% (active); as for `CCN(CC)c1ccc(CNc2ccnc3ccccc23)cc1`, 76.4% (inactive). Same read-out and setting: as for `CN(CCCCN(C[C@H]1Cc2ncccc2CN1)[C@H]1CCCc2cccnc21)C1CCC(F)(F)CC1`, the figure is 98.2% (inactive); as for `ClC(Cl)c1nc(-c2ccccc2)nc2cc(-c3ccccc3)nn12`, 62.8% (inactive). Same read-out and setting: as for `O=[N+]([O-])c1ccc(OCCCOc2ccccc2)cc1`, the figure is 93.7% (inactive); as for `N#C/C(=C1C=C/C(=N/O)C(Cl)=C/1)c1ccc(Cl)cc1`, 58.3% (inactive); as for `CCCCC(CC)OC(=O)C(Br)CC` (configuration not stated), 106% (inactive).

For `C=C[C@@H]1C[C@@H]2Cc3c(C)cc(C)cc3N1O2`, the growth was 96% (inactive).

Turning to `C=C[C@@H]1C[C@@H]2Cc3ccccc3N1O2`, the growth is 101% (inactive). For `CC(=O)OC[C@]12CC[C@H]3[C@@H](C[C@H]4O[C@]45CC=CC(=O)[C@]35C)[C@]1(O)CC[C@@]2(O)[C@@](C)(O)C1CC(C)=C(C)C(=O)O1` (some centres not stated), the growth is -71.1% (active). Same read-out and setting: to `CO[C@H]1NC(=O)N(S(=O)(=O)c2ccc(Cl)cc2)[C@@H]1OC` belongs 100% (inactive); to `COC(=O)c1cc2cc(-c3ccc(OC)cc3)cnc2[nH]1`, 23.8% (inactive); to `O=C(Nc1cccc(-n2cc(-c3ccncc3)c(-c3ccc(Cl)c(O)c3)n2)c1)Nc1cc(C(F)(F)F)cc(C(F)(F)F)c1`, -65.6% (active). As to `C[n+]1c(/C=C/c2c(O)ccc3ccccc23)ccc2ccccc21`, the growth is 44.6% (inactive). The same measure, in the same setting: as for `COc1ccc(-c2cn(-c3cccc(C(=O)/C=C/c4cc(OC)c(OC)c(OC)c4)c3)c(=O)[nH]2)cc1OC`, the figure is 73.1% (inactive); as for `C=C[C@@H]1C[C@H](O)Cc2c(C)cc(C)cc2N1`, 98.2% (inactive); as for `O=C(O)Cc1cccc(=O)c(O)c1C(=O)O`, 100% (inactive).

As for `COc1cc(/C=C/C(=O)c2ccc(Nc3ncnc4cc(OC)c(OC)cc34)cc2)cc(OC)c1`, the growth was 99.9% (inactive). For the compound `COc1cc(/C=C/C(=O)c2cccc(-n3cc(-c4cc(OC)c(OC)c(OC)c4)[nH]c3=O)c2)cc(OC)c1OC`, the growth is 7.42% (active). As to `COC1=C(OC)C(=O)C(CCCCCCCCCC[P+](c2ccccc2)(c2ccccc2)c2ccccc2)=C(C)C1=O`, the growth is -93% (active). The same measure, in the same setting: as for `C=C[C@@H]1C[C@H](O)Cc2ccccc2N1`, the figure is 102% (inactive). Still for that read-out and setting: to `CCN1C(=O)N(CC)C2C1NN=c1s/c(=C\c3cccnc3)c(=O)n12` (configuration not stated) belongs 30.7% (inactive); to `O=S(=O)(CC(O)(c1ccccc1)c1ccccc1)CC(O)(c1ccccc1)c1ccccc1`, 93.7% (inactive). In the case of `CCN(CC)CCCC(C)Nc1c2ccc(Cl)cc2nc2cc(OC)c(OC)cc12` (configuration not stated), the growth was -38% (active). On the same count and under the same terms, to `CCCCCCCCCCCC(=O)NCCC[N+](C)(C)CC(=O)[O-]` belongs 78% (inactive); to `CCOC(=O)/C(C#N)=C1/C(=O)Nc2ccccc21`, 103% (inactive).

Turning to `Cn1c(=O)c2[nH]c(C3CC=CCC3)nc2n(C)c1=O` (configuration not stated), the growth is 96% (inactive).

Regarding `O=[N+]([O-])c1cc(S(=O)(=O)Oc2ccccc2)ccc1Cl`, the growth is 65.8% (inactive). Still for that read-out and setting: to `C=C(C)[C@@H]1C[C@H](O)Cc2cc(F)ccc2N1` belongs 95.6% (inactive); to `COc1ccc2c(c1)[nH]c(=O)c1c3cccc(F)c3cn21`, 40.3% (inactive); to `CN(C)c1nc2c(N)ncnc2n1C1OC(CO)C(O)C1O` (configuration not stated), 99.1% (inactive). Same read-out and setting: as for `O=C1NN(C(=O)c2ccc(Cl)cc2)C(c2ccccc2)=N/C1=C\c1ccc(F)cc1`, the figure is 74% (inactive); as for `N[C@H]1CN(C(=O)c2cc3cc(Br)c(F)c(F)c3[nH]2)C[C@@H]1O`, 93.6% (inactive); as for `O=C1/C(=C/c2ccc(Cl)cc2)CN(Cc2cn(CCNc3ccnc4cc(Cl)ccc34)nn2)C/C1=C\c1ccc(Cl)cc1`, -87.1% (active). Still for that read-out and setting: as for `NC(=S)N/N=C1\CCCC(C(F)(F)F)C1` (configuration not stated), the figure is 100% (inactive).
